Holding throughout (test): DAPPL (digital affinity profiling via proximity ligation, sequencing); 10 mM Tris-HCl pH 7.5, 50 mM NaCl, 1 mM DTT, 4% glycerol, room temperature, 30 min; GST-TFs on glutathione beads, 16-mer random dsDNA library, 0.1% formaldehyde crosslink after washing; high values mean tight binding
One test deals with T1, FLI1 (Homo sapiens, UniProt Q01543 1-452).
T1 sequence: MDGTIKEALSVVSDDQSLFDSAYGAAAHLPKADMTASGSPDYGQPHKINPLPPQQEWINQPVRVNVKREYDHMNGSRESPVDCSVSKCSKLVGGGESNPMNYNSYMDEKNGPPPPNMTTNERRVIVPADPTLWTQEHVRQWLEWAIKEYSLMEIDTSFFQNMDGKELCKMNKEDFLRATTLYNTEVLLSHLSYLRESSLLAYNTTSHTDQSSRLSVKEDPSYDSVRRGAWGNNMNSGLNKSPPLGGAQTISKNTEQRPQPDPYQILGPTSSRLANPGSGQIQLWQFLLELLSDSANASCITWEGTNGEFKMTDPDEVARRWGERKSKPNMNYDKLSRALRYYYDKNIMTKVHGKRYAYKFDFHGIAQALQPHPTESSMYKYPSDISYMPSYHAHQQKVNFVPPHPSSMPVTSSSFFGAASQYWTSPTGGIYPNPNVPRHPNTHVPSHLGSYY
To be noted: protein: recombinant; tags: N-terminal GST; dsDNA, one strand shown. An outline of the steps:
(§1)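 Sequencing on an Illumina NextSeq500 followed washing, crosslinking with 0.1% formaldehyde, proximity ligation (BsaI/T4 ligase, 1 h, 37 °C) and PCR amplification of pools that had been incubated for 30 min at room temperature with 200 nmole of a random double-stranded 16-mer DNA library in Tris/NaCl/DTT/glycerol buffer. Each pool held DNA-barcoded human transcription factors, expressed in yeast as GST fusions and captured on glutathione beads, plus a tag-only sample. Binding signal is a hexamer's read frequency for a factor divided by its frequency in the tag-only sample.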

The target of another test is T2, ELK1 (Homo sapiens, UniProt P19419 1-428).
T2 sequence: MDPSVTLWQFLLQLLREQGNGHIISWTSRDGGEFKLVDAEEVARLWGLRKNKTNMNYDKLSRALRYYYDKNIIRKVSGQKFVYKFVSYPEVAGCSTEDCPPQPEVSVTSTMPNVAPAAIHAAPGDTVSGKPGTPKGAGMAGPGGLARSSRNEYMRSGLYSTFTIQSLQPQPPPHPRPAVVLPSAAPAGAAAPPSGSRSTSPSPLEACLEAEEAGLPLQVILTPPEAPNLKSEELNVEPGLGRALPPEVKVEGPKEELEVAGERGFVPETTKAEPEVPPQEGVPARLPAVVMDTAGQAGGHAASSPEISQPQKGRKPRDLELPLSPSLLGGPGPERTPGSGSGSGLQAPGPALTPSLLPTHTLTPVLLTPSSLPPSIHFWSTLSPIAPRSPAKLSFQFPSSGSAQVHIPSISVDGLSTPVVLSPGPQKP
To be noted: protein: recombinant; tags: N-terminal GST; dsDNA, one strand shown. An outline of the steps:
as §1

A further test concerns the target T3, GABPA (Homo sapiens, UniProt Q06546 1-454).
T3 sequence: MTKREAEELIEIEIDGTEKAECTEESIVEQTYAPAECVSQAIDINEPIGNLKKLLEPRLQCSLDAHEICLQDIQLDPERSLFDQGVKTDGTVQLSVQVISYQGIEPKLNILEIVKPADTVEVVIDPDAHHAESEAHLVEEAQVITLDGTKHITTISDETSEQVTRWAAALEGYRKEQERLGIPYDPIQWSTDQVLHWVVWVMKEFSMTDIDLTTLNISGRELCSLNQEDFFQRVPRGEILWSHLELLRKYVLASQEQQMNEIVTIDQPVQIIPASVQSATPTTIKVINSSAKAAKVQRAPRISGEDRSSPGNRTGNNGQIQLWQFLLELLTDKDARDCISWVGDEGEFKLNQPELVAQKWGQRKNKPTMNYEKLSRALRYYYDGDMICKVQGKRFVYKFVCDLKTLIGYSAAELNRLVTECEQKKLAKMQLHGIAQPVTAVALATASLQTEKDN
As to conditions: protein: recombinant; tags: N-terminal GST; dsDNA, one strand shown. An outline of the steps:
as §1

The next test has as its target T4, ERG (Homo sapiens, UniProt P11308 1-479).
T4 sequence: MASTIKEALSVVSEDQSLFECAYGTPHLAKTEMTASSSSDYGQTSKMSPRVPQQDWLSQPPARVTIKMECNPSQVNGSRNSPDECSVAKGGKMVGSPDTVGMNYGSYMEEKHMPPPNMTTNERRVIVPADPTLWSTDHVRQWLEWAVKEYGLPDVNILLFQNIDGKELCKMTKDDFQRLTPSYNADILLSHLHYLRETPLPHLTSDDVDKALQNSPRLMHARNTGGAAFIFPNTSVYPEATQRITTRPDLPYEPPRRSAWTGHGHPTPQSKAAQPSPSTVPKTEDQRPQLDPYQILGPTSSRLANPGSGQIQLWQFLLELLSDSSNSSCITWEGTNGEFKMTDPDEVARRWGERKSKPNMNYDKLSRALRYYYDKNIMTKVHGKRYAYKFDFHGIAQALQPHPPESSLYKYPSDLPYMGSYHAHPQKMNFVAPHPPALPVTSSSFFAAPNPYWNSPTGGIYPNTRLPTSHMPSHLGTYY
As to conditions: protein: recombinant; tags: N-terminal GST; dsDNA, one strand shown. An outline of the steps: as §1

Another test addresses ELF1 (Homo sapiens, UniProt P32519 1-619). To be noted: protein: recombinant; tags: N-terminal GST; dsDNA, one strand shown. An outline of the steps: as §1
The next test concerns the target T5, EHF (Homo sapiens, UniProt Q9NZC4 1-300).
T5 sequence: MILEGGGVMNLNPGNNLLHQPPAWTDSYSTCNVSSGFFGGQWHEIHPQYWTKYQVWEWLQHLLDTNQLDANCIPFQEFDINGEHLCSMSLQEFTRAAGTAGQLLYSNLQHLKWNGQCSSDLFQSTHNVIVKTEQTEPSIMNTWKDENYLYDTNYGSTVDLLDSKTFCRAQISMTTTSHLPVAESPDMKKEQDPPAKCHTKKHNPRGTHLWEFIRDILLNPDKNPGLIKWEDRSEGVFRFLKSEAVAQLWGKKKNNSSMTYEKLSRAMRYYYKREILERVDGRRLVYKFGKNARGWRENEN
To be noted: protein: recombinant; tags: N-terminal GST; dsDNA, one strand shown. An outline of the steps: as §1

Another test deals with SPI1 (Homo sapiens, UniProt P17947 1-270). To be noted: protein: recombinant; tags: N-terminal GST; dsDNA, one strand shown. An outline of the steps: as §1
A further test concerns the target T6, FEV (Homo sapiens, UniProt Q99581 1-238).
T6 sequence: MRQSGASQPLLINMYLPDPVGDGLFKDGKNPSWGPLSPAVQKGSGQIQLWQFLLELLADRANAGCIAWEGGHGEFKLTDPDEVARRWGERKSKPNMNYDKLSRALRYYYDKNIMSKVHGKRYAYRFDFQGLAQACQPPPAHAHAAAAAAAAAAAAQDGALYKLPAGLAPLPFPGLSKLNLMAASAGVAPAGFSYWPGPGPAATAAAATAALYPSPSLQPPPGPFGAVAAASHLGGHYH
As to conditions: protein: recombinant; tags: N-terminal GST; dsDNA, one strand shown. An outline of the steps: as §1

A further test concerns the target ETV5 (Homo sapiens, UniProt P41161 1-510). As to conditions: protein: recombinant; tags: N-terminal GST; dsDNA, one strand shown. An outline of the steps:
as §1

In the next test the target is HSF1 (Homo sapiens, UniProt Q00613 1-529). To be noted: protein: recombinant; tags: N-terminal GST; chain copies: 3; dsDNA, one strand shown. An outline of the steps:
as §1

A further test concerns the target T7, SPIC (Homo sapiens, UniProt Q8N5J4 1-248).
T7 sequence: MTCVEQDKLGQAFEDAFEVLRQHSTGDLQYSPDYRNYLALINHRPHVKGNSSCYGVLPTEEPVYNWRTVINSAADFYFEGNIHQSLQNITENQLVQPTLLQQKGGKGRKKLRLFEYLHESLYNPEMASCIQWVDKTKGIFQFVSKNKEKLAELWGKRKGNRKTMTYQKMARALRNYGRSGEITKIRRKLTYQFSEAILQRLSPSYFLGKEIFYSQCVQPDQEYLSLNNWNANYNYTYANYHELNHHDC
As to conditions: protein: recombinant; tags: N-terminal GST; dsDNA, one strand shown. An outline of the steps: as §1

Another test addresses ELF4 (Homo sapiens, UniProt Q99607 1-663). To be noted: protein: recombinant; tags: N-terminal GST; dsDNA, one strand shown. An outline of the steps:
as §1

The target of a further test is T8, ELK4 (Homo sapiens, UniProt P28324-2 1-405).
T8 sequence: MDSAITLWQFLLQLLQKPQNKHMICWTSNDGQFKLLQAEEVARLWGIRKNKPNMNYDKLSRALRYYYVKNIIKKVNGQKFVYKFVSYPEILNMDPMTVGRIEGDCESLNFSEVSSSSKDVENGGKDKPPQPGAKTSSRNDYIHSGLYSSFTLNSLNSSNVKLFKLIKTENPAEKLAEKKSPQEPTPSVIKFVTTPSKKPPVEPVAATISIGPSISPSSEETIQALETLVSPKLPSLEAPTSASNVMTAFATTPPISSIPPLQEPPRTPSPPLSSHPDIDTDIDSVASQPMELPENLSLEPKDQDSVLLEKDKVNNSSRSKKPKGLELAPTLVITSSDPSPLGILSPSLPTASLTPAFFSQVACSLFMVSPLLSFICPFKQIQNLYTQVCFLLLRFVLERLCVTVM
To be noted: protein: recombinant; tags: N-terminal GST; dsDNA, one strand shown. An outline of the steps:
as §1

A further test concerns the target T9, ETV2 (Homo sapiens, UniProt O00321 1-342).
T9 sequence: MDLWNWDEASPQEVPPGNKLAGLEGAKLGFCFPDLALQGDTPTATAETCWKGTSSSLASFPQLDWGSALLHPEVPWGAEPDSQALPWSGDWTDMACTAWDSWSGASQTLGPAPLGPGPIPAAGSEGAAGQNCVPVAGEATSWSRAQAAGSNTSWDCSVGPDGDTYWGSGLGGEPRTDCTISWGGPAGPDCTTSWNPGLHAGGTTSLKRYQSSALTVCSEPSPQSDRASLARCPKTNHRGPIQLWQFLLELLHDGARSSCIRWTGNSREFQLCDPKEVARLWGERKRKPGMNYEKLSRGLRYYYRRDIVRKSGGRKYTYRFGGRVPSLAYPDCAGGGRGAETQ
As to conditions: protein: recombinant; tags: N-terminal GST; dsDNA, one strand shown. An outline of the steps:
as §1

The target of a further test is T10, ELF3 (Homo sapiens, UniProt P78545 1-371).
T10 sequence: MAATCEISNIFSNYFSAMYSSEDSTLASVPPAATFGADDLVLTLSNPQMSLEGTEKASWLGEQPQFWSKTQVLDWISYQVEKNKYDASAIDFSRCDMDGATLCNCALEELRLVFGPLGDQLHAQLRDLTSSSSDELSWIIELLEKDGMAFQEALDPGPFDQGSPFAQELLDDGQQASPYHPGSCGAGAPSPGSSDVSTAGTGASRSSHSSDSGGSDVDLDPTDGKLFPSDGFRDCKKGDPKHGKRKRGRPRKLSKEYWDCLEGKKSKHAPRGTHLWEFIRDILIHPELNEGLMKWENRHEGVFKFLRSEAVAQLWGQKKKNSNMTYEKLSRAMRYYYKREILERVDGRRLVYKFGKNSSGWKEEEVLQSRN
As to conditions: protein: recombinant; tags: N-terminal GST; dsDNA, one strand shown. An outline of the steps: as §1

For another test, the target named is CRX (Homo sapiens, UniProt O43186 1-299). As to conditions: protein: recombinant; tags: N-terminal GST; dsDNA, one strand shown. An outline of the steps:
as §1

In the next test the target is ETV1 (Homo sapiens, UniProt P50549 1-477). As to conditions: protein: recombinant; tags: N-terminal GST; dsDNA, one strand shown. An outline of the steps: as §1
Chain of ETV1 (P50549 whole entry): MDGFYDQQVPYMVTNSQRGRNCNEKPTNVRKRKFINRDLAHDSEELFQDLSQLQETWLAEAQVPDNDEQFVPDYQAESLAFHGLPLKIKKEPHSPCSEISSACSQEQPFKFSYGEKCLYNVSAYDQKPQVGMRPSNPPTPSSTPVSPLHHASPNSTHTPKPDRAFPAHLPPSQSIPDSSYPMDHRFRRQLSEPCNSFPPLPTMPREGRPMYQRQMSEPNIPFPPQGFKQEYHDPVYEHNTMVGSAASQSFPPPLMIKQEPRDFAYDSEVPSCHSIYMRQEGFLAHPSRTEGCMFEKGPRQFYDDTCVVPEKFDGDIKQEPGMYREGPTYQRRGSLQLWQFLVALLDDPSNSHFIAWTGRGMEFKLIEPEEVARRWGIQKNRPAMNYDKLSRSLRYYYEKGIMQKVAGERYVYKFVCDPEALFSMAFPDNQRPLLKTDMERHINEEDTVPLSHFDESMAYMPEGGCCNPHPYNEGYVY

Chain of CRX (O43186 whole entry): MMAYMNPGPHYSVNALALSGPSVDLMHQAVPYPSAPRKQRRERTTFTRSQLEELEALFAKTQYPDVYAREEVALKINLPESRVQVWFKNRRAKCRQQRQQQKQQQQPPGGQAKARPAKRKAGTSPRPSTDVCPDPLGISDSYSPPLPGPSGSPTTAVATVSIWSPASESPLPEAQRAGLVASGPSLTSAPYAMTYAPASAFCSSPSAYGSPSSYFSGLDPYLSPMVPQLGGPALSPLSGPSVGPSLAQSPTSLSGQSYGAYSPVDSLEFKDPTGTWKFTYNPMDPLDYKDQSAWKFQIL
Chain of ELF1 (P32519 whole entry): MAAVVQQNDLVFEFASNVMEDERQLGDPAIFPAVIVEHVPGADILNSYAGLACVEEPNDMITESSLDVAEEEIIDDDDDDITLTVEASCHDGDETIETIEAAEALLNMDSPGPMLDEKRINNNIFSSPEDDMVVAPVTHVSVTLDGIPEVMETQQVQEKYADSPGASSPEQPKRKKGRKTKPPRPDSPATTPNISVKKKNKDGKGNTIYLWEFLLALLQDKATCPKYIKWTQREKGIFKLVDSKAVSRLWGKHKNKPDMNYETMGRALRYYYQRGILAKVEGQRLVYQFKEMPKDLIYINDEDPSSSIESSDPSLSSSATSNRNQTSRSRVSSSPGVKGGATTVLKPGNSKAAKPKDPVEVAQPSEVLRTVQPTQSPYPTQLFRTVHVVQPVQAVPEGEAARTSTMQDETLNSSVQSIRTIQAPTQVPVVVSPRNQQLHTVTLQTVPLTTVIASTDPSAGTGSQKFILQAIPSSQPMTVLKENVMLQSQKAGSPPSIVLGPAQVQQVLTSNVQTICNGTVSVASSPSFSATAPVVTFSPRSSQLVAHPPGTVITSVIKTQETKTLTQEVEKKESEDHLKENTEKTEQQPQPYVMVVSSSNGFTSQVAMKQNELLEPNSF
Chain of ETV5 (P41161 whole entry): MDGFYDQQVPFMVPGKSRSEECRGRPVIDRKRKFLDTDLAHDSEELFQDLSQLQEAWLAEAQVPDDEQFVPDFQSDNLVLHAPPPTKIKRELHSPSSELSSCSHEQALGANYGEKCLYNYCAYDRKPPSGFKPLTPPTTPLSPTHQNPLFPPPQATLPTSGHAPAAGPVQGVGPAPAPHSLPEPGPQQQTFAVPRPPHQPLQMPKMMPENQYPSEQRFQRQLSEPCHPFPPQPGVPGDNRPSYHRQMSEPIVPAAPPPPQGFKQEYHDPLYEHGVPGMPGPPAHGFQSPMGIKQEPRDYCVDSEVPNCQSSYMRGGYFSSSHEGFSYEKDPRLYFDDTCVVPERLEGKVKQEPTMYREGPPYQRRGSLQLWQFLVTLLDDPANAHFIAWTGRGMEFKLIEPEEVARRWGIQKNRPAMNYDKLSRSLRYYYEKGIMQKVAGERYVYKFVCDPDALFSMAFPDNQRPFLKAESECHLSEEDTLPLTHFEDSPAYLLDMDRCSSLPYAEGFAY
Chain of ELF4 (Q99607 whole entry): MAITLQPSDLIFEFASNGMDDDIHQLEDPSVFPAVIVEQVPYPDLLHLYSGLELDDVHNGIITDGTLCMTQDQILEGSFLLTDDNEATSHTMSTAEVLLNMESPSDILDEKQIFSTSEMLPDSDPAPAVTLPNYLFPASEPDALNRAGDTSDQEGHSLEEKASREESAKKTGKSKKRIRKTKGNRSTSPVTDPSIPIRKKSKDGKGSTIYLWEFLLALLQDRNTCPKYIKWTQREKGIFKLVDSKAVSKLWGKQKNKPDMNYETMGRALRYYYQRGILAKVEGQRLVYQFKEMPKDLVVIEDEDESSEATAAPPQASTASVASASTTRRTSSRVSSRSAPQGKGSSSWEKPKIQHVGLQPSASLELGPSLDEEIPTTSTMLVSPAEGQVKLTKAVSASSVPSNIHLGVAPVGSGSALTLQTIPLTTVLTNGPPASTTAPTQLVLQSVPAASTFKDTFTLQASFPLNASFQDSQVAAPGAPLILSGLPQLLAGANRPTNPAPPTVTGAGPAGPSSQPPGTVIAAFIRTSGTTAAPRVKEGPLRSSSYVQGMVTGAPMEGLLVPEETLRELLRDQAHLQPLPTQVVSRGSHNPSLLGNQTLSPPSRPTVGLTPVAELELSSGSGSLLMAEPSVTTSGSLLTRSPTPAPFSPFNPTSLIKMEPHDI
Chain of HSF1 (Q00613 whole entry): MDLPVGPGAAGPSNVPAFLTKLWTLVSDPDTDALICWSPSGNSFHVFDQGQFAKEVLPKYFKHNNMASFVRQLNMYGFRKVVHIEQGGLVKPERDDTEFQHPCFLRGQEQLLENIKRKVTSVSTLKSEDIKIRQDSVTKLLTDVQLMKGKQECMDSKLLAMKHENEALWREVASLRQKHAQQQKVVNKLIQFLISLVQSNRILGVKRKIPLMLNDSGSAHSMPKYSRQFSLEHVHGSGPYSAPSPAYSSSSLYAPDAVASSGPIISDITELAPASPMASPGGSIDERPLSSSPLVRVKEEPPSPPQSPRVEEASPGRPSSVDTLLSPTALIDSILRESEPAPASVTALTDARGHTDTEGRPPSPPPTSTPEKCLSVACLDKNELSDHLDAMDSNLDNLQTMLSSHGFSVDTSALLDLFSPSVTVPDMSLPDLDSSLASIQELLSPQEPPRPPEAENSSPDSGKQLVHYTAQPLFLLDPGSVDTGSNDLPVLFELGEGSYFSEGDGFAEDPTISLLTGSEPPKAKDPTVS

As to TTGAGG, the binding signal was 1.23 fold enrichment (6-mer frequency, TF over GST control) in the test with FLI1; 1.09 fold enrichment (6-mer frequency, TF over GST control) with ELK1; 1.16 fold enrichment (6-mer frequency, TF over GST control) in the test with GABPA; 1.06 fold enrichment (6-mer frequency, TF over GST control) with ERG; 1.08 fold enrichment (6-mer frequency, TF over GST control) in the test with ELF1; 1.11 fold enrichment (6-mer frequency, TF over GST control) in the test with EHF. The binding signal with SPI1 is 1.27 fold enrichment (6-mer frequency, TF over GST control); with FEV, 1.06 fold enrichment (6-mer frequency, TF over GST control); with ETV5, 1.09 fold enrichment (6-mer frequency, TF over GST control); with HSF1, 1.01 fold enrichment (6-mer frequency, TF over GST control); with SPIC, 1.26 fold enrichment (6-mer frequency, TF over GST control); with ELF4, 1.13 fold enrichment (6-mer frequency, TF over GST control). In addition, the binding signal with ELK4 was 1.23 fold enrichment (6-mer frequency, TF over GST control); with ETV2, 1.1 fold enrichment (6-mer frequency, TF over GST control); with ELF3, 1.05 fold enrichment (6-mer frequency, TF over GST control); with CRX, 1.02 fold enrichment (6-mer frequency, TF over GST control); with ETV1, 1.06 fold enrichment (6-mer frequency, TF over GST control).

The values above are taken from PMC7862700, “An all-to-all approach to the identification of sequence-specific readers for epigenetic DNA modifications on cytosine”.
